Laboratory results taken from PubChem BioAssay (NCATS).
Records with an inconclusive call do not appear. Activity calls are given as the source filed them. Calls follow the shape of the dose curve; as a rule, active = well fitted curve in either direction with a large enough effect (not every such curve was filed as active); inconclusive = small, poorly fitted or top-dose-only effect, or another doubt; inactive = flat fitted curve, though single readings scatter.

experiment: AP1 Signaling Pathway (AID 357); conditions: ME-180 AP-1-bla reporter, EGF-induced, beta-lactamase ratio, 5 h; at 17.2 µM (top of the series) unless noted
Procedure, shortened: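 ME-180 cells with beta-lactamase reporter under AP-1 response element, stimulated with EC50 EGF; compounds tested in titration series, 5 h at 37 °C. CCF4 substrate added 2.5 h at room temperature; 460/530 nm emission ratio gave %activity and AC50.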
% is scaled to controls: 0 for no effect and ±100 for the full control effect.

Activity change, negative = inhibition, inactive:
C=CCNC(=O)C(C#N)c1nc2ccccc2nc1N1CCCCCC1 (stereo not given) -18.4%
Clc1ccc(-c2nnc3sc(Cc4cccs4)nn23)cc1 2.06%
Cn1c(N2CCOCC2)nc2c1c(=O)n(Cc1ccc(Cl)c(Cl)c1)c(=O)n2C -18.7%
COc1ccc(/C(O)=C2\C(=O)C(=O)N(c3cc(C)on3)C2c2ccccc2OC)cc1 (stereo not given) -12.4%
COc1cccc(-c2nc(NCC3CCCO3)c3ccccc3n2)c1O (stereo not given) -22.6%
Cc1ccnc(N2CCN(c3cc(C)c(C#N)c4nc5ccccc5n34)CC2)c1 22.1%
CCN1CCN(c2nc3c(C)cccn3c(=O)c2/C=C(\C#N)S(=O)(=O)c2ccc(C)cc2)CC1 6.19%
CCSc1nnc(NC(=O)C(CC)(C(F)(F)F)C(F)(F)F)s1 -19%
Cc1c([C@H]2[C@@H](CC#N)C2(C)C)c2ccccc2n1C -11.6%
CCCCNC(=O)C(C#N)c1nc2ccccc2nc1N1CCN(c2ccccc2F)CC1 (stereo not given) -4.46%
CN(C)CCCN1C(=O)C(=O)/C(=C(/O)c2ccccc2)C1c1ccccn1 (stereo not given) 7%
COCc1cc(=O)[nH]c(Nc2nc3ccc(C)cc3o2)n1 -0.718%
CC(C)(C)c1cc(-c2ccco2)c(C#N)c(SCC#N)n1 28.8%
CCOC(=O)c1ccc(N=Cc2nc(-c3ccccc3)oc2OC(C)=O)cc1 -16.3%
CC(C)(C)C1CCC2(CC1)C(C#N)=C(SCC(=O)Nc1ccccc1)NC(=O)C2C#N (stereo not given) -1.12%
CN1CCc2c(sc3c2c(=O)n(-c2ccccc2)c2nnc(SCc4ccccc4)n32)C1 -13.6%
N#CC(C#N)C(c1ccsc1)c1c(-c2ccccc2)[nH][nH]c1=O (stereo not given) -20.2%
CSc1nc2sc3c(c2c2nnnn12)CCCC3 19.7%
CC1CCN(c2oc(-c3ccccc3Cl)nc2C#N)CC1 -14%
Cc1ccccc1-c1nn2c(-c3ccccc3)nnc2s1 -18%
Oc1oc(-c2ccco2)nc1C=Nc1cccc(Cl)c1 -27%
N#CC1=C(N)C(C#N)(C#N)[C@H](c2ccncc2)[C@H]2CN(C(=O)OCc3ccccc3)CC=C12 -27.2%
CCCc1cc(-c2nc(N)ncc2-c2ccc3c(c2)OCCCO3)c(O)cc1OC -29.1%
CC(C)C[C@H]1C(=O)N2CCC[C@H]2[C@]2(O)O[C@](NC(=O)[C@@H]3C=C4c5cccc6[nH]c(Br)c(c56)CC4N(C)C3)(C(C)C)C(=O)N12 (stereo not given in full) -20.7%
CN=C(c1ccco1)n1c(=S)nc(-c2ccco2)n(C)c1=S 10.9%
N#Cc1c(N)n(CCOC(=O)c2ccc(Cl)cc2)c2nc3ccccc3nc12 19.1%
CC(C)(C)c1nnc2sc(SCC(=O)c3ccccc3)nn2c1=O 2.49%
N#Cc1cc(Oc2cccc3cccnc23)c(-n2nnc3ccccc32)cc1C#N 11.4%
CCOC(=O)CSc1nnc2n(Cc3ccccc3)c(=O)c3c4c(sc3n12)CCC4 -11.8%
Clc1ccc2nc(N3CCNCC3)nc(-c3ccccc3)c2c1 28.9%
C=CCNc1nnc(SC2CC(=O)N(c3ccc(OC)cc3)C2=O)s1 (stereo not given) -11.6%
CC(C)N1CC=C2C(C#N)=C(N)C(C#N)(C#N)C(c3ccccc3)C2C1 (stereo not given) 26.3%
CCCSc1nnc(NC(=O)Nc2ccc(F)cc2)s1 -11.2%
C=CCOC(=O)C(C#N)c1nc2ccccc2nc1N1CCN(c2ccccc2OCC)CC1 (stereo not given) 9.88%
CN1CCc2nc(SCC(=O)Nc3ccc(Cl)cc3)c(C#N)cc2C1 5.33%
CCOc1ccc(S(=O)(=O)NC(C)(C)C)cc1-c1nc2c(C(C)(C)C)nn(C)c2c(=O)[nH]1 -8.82%
CCOC(=O)C1=C(CSc2nc3c(cc2C#N)CN(C)CC3)OC(N)=C(C#N)C1c1ccccc1 (stereo not given) -2.2%
C/C(=N\O)c1ccc2[nH]ccc2c1 2.69%
CN1CC2(C)CN(C(c3ccccc3)c3ccccc3)CC(C)(C1)C2O (stereo not given) 14.1%
Fc1ccc2[nH]c3c(N4CCSCC4)ncnc3c2c1 -16.7%
